Giardia FBPA inh = blocks Giardia fructose-bisphosphate aldolase activity | Potency, µM (highest dose often 59.6 µM), for inactives: top-dose activity, negative = inhibition, most hits filed as inhibitors | A8B2U2 | purified Giardia FBPA | actives 0.71% (n = 290,000); note: potency is the fitted concentration of half-maximal effect; % is set by controls: 0 for no effect and ±100 for the full control effect; nearly all actives have a fitted effect of over 55% in size
Target sequence (A8B2U2 whole entry, looked up): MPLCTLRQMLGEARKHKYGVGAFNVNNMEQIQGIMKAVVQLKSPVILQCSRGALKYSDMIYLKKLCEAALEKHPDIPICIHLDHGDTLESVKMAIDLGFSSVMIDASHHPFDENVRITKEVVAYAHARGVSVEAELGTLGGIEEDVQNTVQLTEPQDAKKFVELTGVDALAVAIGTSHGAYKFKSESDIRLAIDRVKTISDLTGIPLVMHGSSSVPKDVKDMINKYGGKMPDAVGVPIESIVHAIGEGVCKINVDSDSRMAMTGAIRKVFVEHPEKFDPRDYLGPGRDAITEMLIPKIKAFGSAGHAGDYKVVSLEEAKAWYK
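40 nM FBPA preincubated 10 min at RT with compound (up to 57.5 uM final), then substrate plus GAPDH/TPI/NAD/arsenate coupling and diaphorase/resazurin added. Fluorescence read after 20 min at RT, 525/598 nm.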
CHX counter = counter-screen hit for Shiga toxin inhibitors, cycloheximide | cell reporter, cycloheximide protein synthesis inhibition counterscreen | max response, % | AID 2314 | actives 12% (n = 300,000); in the data active = max response mostly above about 13%, no sharp cut-off; inactive = mostly below about 14%; note: read at 38.3 µM for the half of the compounds with a filed dose; 0% is about no effect
RE007 growth inh = less growth of the S. pombe RE007 Vpr strain; actives 0.21% (n = 360,000); AID 651644; S. pombe RE007 Vpr strain, BacTiter-Glo ATP luminescence, 24 h; Potency, µM (titrated, usually from 92.2 µM), for the others: top-dose activity change, negative = less growth, hits mostly inhibitors; active = well fitted falling curve with a large enough effect; inconclusive = small, poorly fitted or top-dose-only effect; inactive = no such curve, though single readings can be large or run the other way; note: potency is the fitted concentration of half-maximal effect; % is set by controls: 0 for no effect and ±100 for the full control effect; nearly all actives have a fitted effect of over 50% in size
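Fission yeast RE007 carrying one integrated HIV-1 vpr copy, seeded at OD 0.01 in PMG+AL medium with 23 nL pinned compound. Grown 24 h at 30 degrees; viability read by BacTiter-Glo luminescence after 5 min.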
Shiga inhibitor = Shiga toxin inhibition; AID 2315; inhibition, % at 38.7 µM; Vero cells, Shiga toxin protein synthesis inhibition reporter; actives 9.2% (n = 290,000); in the data active = inhibition mostly above about 28%, no sharp cut-off; inactive = mostly below about 43%; note: 0% is about no effect
Tb PYK inh = T. brucei pyruvate kinase inhibition; Q57TT1; TbPYK enzyme, Kinase-Glo Plus ATP luminescence, 45 min; Potency, µM (titrated, usually from 76.8 µM), inactives show top-dose activity, negative = inhibition, most hits filed as inhibitors; actives 0.12% (n = 410,000); AID 624173; note: potency is the fitted concentration of half-maximal effect; % is set by controls: 0 for no effect and ±100 for the full control effect; nearly all actives have a fitted effect of over 50% in size
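TbPYK + substrate in 50 mM TEA pH 7.2, 100 mM KCl, 10 mM MgCl2, 0.05% BSA, 0.01% Tween-20; cpd pinned; ADP 130 uM final; 45 min RT; Kinase-Glo Plus 10 min; luminescence endpoint.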
LmPK inhibitor = blocks Leishmania mexicana pyruvate kinase activity | Q27686 | purified LmPK, Kinase-Glo ATP luminescence, 1 h | Potency, µM (titrated, usually from 57.5 µM), for the others: top-dose activity change, negative = inhibition, hits mostly inhibitors | actives 0.37% (n = 290,000); note: potency is the fitted concentration of half-maximal effect; % is set by controls: 0 for no effect and ±100 for the full control effect
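In 50 mM imidazole pH 7.2 with 7 mM MgCl2, LmPK (0.1 nM) turned over PEP (0.5 mM) and ADP (0.1 mM) for 1 h at room temperature. Luciferase read-out of ATP.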
Active calls of the source: *; [ ] = dose if it differs, or a comment. This excerpt belongs to a sample that is enriched for hits. Unless noted, calls come from the whole dose curve; as a rule, active = well fitted curve in the direction sought with a large enough effect; inconclusive = small, poorly fitted or top-dose-only effect, or another doubt; inactive = no such curve, though single readings can be large; an effect the other way counts as inactive or inconclusive.

What do the screens show for `O=C1/C(=C/c2ccccc2)SC(=S)N1CCCC(=O)N1CCCCC1CCO` (configuration not stated)?
CHX counter: 4; RE007 growth inh: 4%; Shiga inhibitor: -3; Tb PYK inh: 4%; LmPK inhibitor: 11%

Results for Cc1cccc(COc2ccc(/C=N/NC(=O)c3nnn(-c4nonc4N)c3COc3ccc(F)cc3)cc2)c1 ?
Giardia FBPA inh: -2%; CHX counter: 16*; RE007 growth inh: 7%; Shiga inhibitor: 31; Tb PYK inh: 0%; LmPK inhibitor: -1%

How did CC(=O)Nc1cccc(/C(C)=N/NC(=O)c2ccc(O)cc2)c1 do in these assays?
Giardia FBPA inh: 0%; CHX counter: 31*; RE007 growth inh: 0%; Shiga inhibitor: 52; Tb PYK inh: -4%; LmPK inhibitor: -2%

Results for O=C(N/N=C/c1ccsc1)c1cc(-c2cccs2)nc2ccccc12 ?
Giardia FBPA inh: 0%; CHX counter: 1; RE007 growth inh: 0%; Shiga inhibitor: -7; Tb PYK inh: 5%; LmPK inhibitor: 4%

Results for O=C(N/N=C/c1ccoc1)c1cc(Br)ccc1O ?
Giardia FBPA inh: -29%; CHX counter: 31*; RE007 growth inh: -18%; Shiga inhibitor: 57; Tb PYK inh: -11%; LmPK inhibitor: -1%

How did COC(=O)C1=C(C)N(Cc2ccccc2)[C@]23O[C@](C(=O)OC)(C(=O)N2C1c1ccccc1)C(C(=O)OC)C3C(=O)OC (some centres not stated) do in these assays?
Giardia FBPA inh: 0%[12.9 µM]

Results for O=C(Nc1ccccc1)N1CC=C(c2ccc(F)cc2)CC1 ?
Giardia FBPA inh: inconclusive; CHX counter: 52*; RE007 growth inh: -18%; Shiga inhibitor: 95*; Tb PYK inh: -2%; LmPK inhibitor: 2%

Results for CCN(c1ccccc1)S(=O)(=O)c1ccc(F)c(C(=O)Nc2ccc(C)cc2)c1 ?
Tb PYK inh: -15%

What do the screens show for `C[C@H](Cc1nc2c(cnn2-c2ccccc2Cl)c(=O)[nH]1)C(F)(F)F`?
Giardia FBPA inh: 0%; CHX counter: -5; Shiga inhibitor: -5

Results for Brc1ccc(-n2cnc(-c3ccccc3)c2)cc1 ?
Giardia FBPA inh: 4%; CHX counter: 51*; RE007 growth inh: -7%; Shiga inhibitor: 60*; Tb PYK inh: 0%; LmPK inhibitor: -2%

How did O=C(NCCCCNC(=O)c1ccc(F)cc1)c1ccc(F)cc1 do in these assays?
Giardia FBPA inh: 4%; CHX counter: -4; RE007 growth inh: -7%; Shiga inhibitor: -8; Tb PYK inh: -1%; LmPK inhibitor: -3%

How did O=C(C=C=Nc1ccccc1)C(=O)N=C=Cc1ccccc1 do in these assays?
Giardia FBPA inh: -17%; CHX counter: 24*; RE007 growth inh: 0%; Shiga inhibitor: 72*; Tb PYK inh: -5%; LmPK inhibitor: 2%

What do the screens show for `CCc1cccc(NC(c2ccccc2)c2nnc(-c3ccccc3F)o2)c1` (configuration not stated)?
Tb PYK inh: 1%

How did CCC(=O)c1cc(-c2nc3ccccc3n2C)n(C)c1 do in these assays?
Giardia FBPA inh: 0%; CHX counter: 1; RE007 growth inh: 13%; Shiga inhibitor: 13; Tb PYK inh: 1%; LmPK inhibitor: 5%

How did Cc1cccc(CNC(=O)c2sc3ncnc(N(C)C4CCCCC4)c3c2C)c1 do in these assays?
Tb PYK inh: -3%

How did Fc1ccc(-n2nnc(-c3ccnc4ccccc34)n2)cc1 do in these assays?
Giardia FBPA inh: 2%; CHX counter: 40*; RE007 growth inh: -5%; Shiga inhibitor: 44*; Tb PYK inh: 3%; LmPK inhibitor: 4%

What do the screens show for `Cc1occc1C(=O)N/N=C/c1ccccn1`?
Giardia FBPA inh: 0%; CHX counter: 38*; RE007 growth inh: -9%; Shiga inhibitor: 75*; Tb PYK inh: -12%; LmPK inhibitor: inconclusive

What do the screens show for `O=C(CNC(=S)NC(=O)c1cccc([N+](=O)[O-])c1)c1ccccc1`?
Giardia FBPA inh: 0%; CHX counter: 4; RE007 growth inh: 3%; Shiga inhibitor: -5; Tb PYK inh: -1%; LmPK inhibitor: 3%

What do the screens show for `CCOC(=O)C1CCCN(C(=O)c2cc(COc3ccc(C)nc3)on2)C1` (configuration not stated)?
CHX counter: 51*; RE007 growth inh: -12%; Shiga inhibitor: 73*; Tb PYK inh: -6%; LmPK inhibitor: -7%

Results for CCOc1ccc(CNCc2ccccc2Cl)cc1 ?
Giardia FBPA inh: -1%; CHX counter: 32*; RE007 growth inh: -9%; Shiga inhibitor: 51*; Tb PYK inh: 1%; LmPK inhibitor: 0%

Results for O=C(c1cc(-c2ccc(Cl)c(Cl)c2)on1)N1CCCC1 ?
Giardia FBPA inh: 6%; CHX counter: 21*; Shiga inhibitor: 36*; LmPK inhibitor: 5%

What do the screens show for `COCC(=O)N1CCC[C@@]2(CCN(C(=O)Nc3ccc(OC)cc3)C2)C1`?
Giardia FBPA inh: -1%; Tb PYK inh: 0%

What do the screens show for `COC(=O)c1ccccc1NC(=O)Cn1ncc2c(C)n(Cc3ccc(F)cc3)c(C)c2c1=O`?
Tb PYK inh: -2%

Results for CC(Oc1ccc2ccccc2c1)C(=O)NNC(=O)Nc1ccccc1F (configuration not stated) ?
Giardia FBPA inh: -4%; CHX counter: 7; RE007 growth inh: 2%; Shiga inhibitor: 20; Tb PYK inh: 3%; LmPK inhibitor: 3%

What do the screens show for `CCCCN(CCCC)CCNC(=O)Cn1nc(CC)n2c(cc3sc(C)cc32)c1=O`?
Tb PYK inh: -12%

Results for COCc1ccc(C(=O)NC2CCCc3c2cnn3-c2cc(C)cc(C)c2)s1 (configuration not stated) ?
Giardia FBPA inh: -6%; CHX counter: 12; RE007 growth inh: 8%; Shiga inhibitor: 27*; Tb PYK inh: 21%; LmPK inhibitor: -6%

What do the screens show for `COc1ccc(CCC(=O)Nc2ccc(C)c([N+](=O)[O-])c2)cc1`?
Giardia FBPA inh: 0%; CHX counter: 4; Shiga inhibitor: 19; Tb PYK inh: 0%; LmPK inhibitor: 3%

Results for O=C(O)CCCC(=O)N1N=C(c2ccccc2)CC1c1ccc2c(c1)OCO2 (configuration not stated) ?
Giardia FBPA inh: 7%; CHX counter: 2; RE007 growth inh: -21%; Shiga inhibitor: -5; Tb PYK inh: 3%; LmPK inhibitor: -1%

How did COc1ccc(NC(=O)c2cc(-c3ccccc3)on2)cc1OC do in these assays?
Giardia FBPA inh: -3%; CHX counter: 7; RE007 growth inh: -7%; Tb PYK inh: -1%; LmPK inhibitor: 11%

How did CC(=O)Nc1nnc(SCc2cccc(F)c2)s1 do in these assays?
Giardia FBPA inh: 6%; CHX counter: 13; RE007 growth inh: 7%; Shiga inhibitor: 21*; Tb PYK inh: -2%; LmPK inhibitor: -3%

What do the screens show for `Cc1ccc(N(O)C(=O)NCCCCNC(=O)N(O)c2ccc(C)cc2)cc1`?
Giardia FBPA inh: -4%; CHX counter: 36*; RE007 growth inh: -8%; Shiga inhibitor: 52*; Tb PYK inh: -1%; LmPK inhibitor: -9%

Source: PubChem BioAssay (National Center for Advancing Translational Sciences (NCATS))
